This note sets out measurements from ChEMBL document CHEMBL1157539, “Thousands of chemical starting points for antimalarial lead identification” (Nature, 2010).

This experiment has as its system Plasmodium falciparum. Briefly: GSK_TCMDC: Inhibition of Plasmodium falciparum 3D7 in whole red blood cells, using parasite LDH activity as an index of growth. Test compounds present at 2uM. It counts as functional.
On to `N#Cc1ccc(Sc2nnc(-c3ccccc3Cl)n2CC2CCCCC2)cc1[N+](=O)[O-]`, for which the Inhibition turned out to be 85%. In the case of `Nc1cccc(CNCc2cccc(-c3cccc(-c4nc5ccccc5[nH]4)c3)c2)c1.O=C(O)C(F)(F)F` it was 100%. In the case of `COc1ccc(Cc2nc3c(n2C(C)=O)SC(c2ccc(Cl)c(Cl)c2)=NN3C(C)=O)cc1` it was 94%. `O=C(Nc1ccc(C(F)(F)F)cc1)c1ccc(NCCCN2CCCCCC2)c([N+](=O)[O-])c1` came in with an Inhibition of 100%. The compound `COc1c(C2CCN(CCCCNC(=O)c3ccc(-c4ccc(C#N)cc4)c(O)c3)CC2)ccc2c1CCCC2.Cl` registered an Inhibition of 100%. In the case of `NCC(NC(=O)c1ccc(-c2c[nH]c3ncccc23)s1)c1ccccc1.O=CO` (stereo not given) it was 95%; in that of `COc1ccccc1C1CCN(C2CCC(NC(=O)/C=C/c3cc(C(F)(F)F)ccc3F)CC2)CC1` (stereo not given), 97%; in that of `COc1ccc(C)cc1NC(=O)CSc1nc2cccnc2n1C1CCCCC1`, 89%. In the case of `COc1ccc(CCc2ccc(-c3c(C)[nH]c(C)c(Cl)c3=O)cc2)cc1OC` it was 99%; in that of `O=C(NCCCN1CCC(Cc2ccccc2)CC1)c1cc2c(Cl)nc3ccccc3c2s1`, 98%. The figure for `O=C(COc1ccc(Cl)c(Cl)c1)NCCCCCN1CCCN(C(=O)Nc2cc(Cl)cc(Cl)c2)CC1.O=C(O)C(F)(F)F` is 89%; for `Cc1cccc2nc(-c3ccc(-c4cccc(NC(=O)NCc5ccc(F)cc5)c4)cc3)[nH]c12` it is 100%. As for `CNCC(C)(C)c1nc(-c2ccc(Cl)c(O)c2)c(-c2ccncc2)[nH]1.Cl`, the Inhibition is recorded as 98%. The figure for `Cl.c1ccc2ncc(CNCCCCCCCCNCc3cnc4ccccc4c3)cc2c1` is 88%.

As to `c1ccc2[nH]c(CN(Cc3nc4ccccc4[nH]3)Cc3nc4ccccc4[nH]3)nc2c1`, the Inhibition was determined as 81%. In the case of `Cn1cc(C2CCN(CCCCNC(=O)c3ccc(C(=O)Nc4ccc(C#N)cc4)cc3)CC2)c2ccccc21` it was 100%. For the compound `CC(C)NC[C@@H](O)[C@H](Cc1ccccc1)NC(=O)c1cc2c3c(c1)c(C(C)C)cn3CCS(=O)(=O)N2C.O=CO`, the Inhibition is 98%.

The compound `Nc1nc(N)c2c(Cc3ccc(Br)cc3)cccc2n1` had an Inhibition of 99%.

In the case of `COc1ccc2[nH]ccc(=NN=Cc3cccc(C)n3)c2c1`, the Inhibition stood at 100%.

Take `COc1ccccc1C1CCN(C2CCC(NC(=O)/C=C/c3cccc(C(F)(F)F)c3)CC2)CC1` (stereo not given): the Inhibition is 99%. As to `CCOC(=O)C(CO)NC(=O)c1ccc([N+](=O)[O-])o1` (stereo not given), the Inhibition was 96%. The figure for `NC12CC3CC(CC(C3)C1)C2` [AMANTADINE] is 98%; for `C=CCNC(=O)CCCNC(=N)N.Cl` it is 98%. In the case of `COc1ccc(C=NN=c2cc[nH]c3ccccc23)c2ccccc12` it was 100%. In turn, `O=C(Nc1ccc(C(=O)Oc2ccc(-c3ccccc3)cc2)cc1)N[C@@H](Cc1ccc(O)cc1)C(=O)NC1CCN(Cc2ccc(O)cc2)C1.O=C(O)C(F)(F)F` (stereo not given in full) displayed an Inhibition of 94%.

`Cc1cc(NC(=O)c2sc3ccccc3c2O)no1`: the Inhibition was determined as 96%.

`CCCCCc1cnc2nc(N)nc(N)c2c1C.Cl` registered an Inhibition of 96%.

`CN1CCN(Cc2nc(-c3ccc4c(Nc5ccc(Oc6ccccc6)cc5)ccnc4c3)cs2)CC1` had an Inhibition of 100%.

Turning to `CCCCCC(C)C(C)c1cc(O)c2c(c1)OC(C)(C)CC2=Cc1ccncc1` (stereo not given), the Inhibition is 100%.

In the case of `COc1ccc2nccc([C@@H](O)CN3CCC(NCc4cc5c(Cl)cc(Cl)cc5[nH]4)CC3)c2c1.O=C(O)C(=O)O`, the Inhibition amounted to 100%. Turning to `CCCNCc1ccc(-c2ccc(CN(CCOC)C(=O)CC3CCCC3=O)cc2)nc1.O=C(O)C(F)(F)F` (stereo not given), the Inhibition amounted to 93%. In the case of `c1ccc(CN2CCCN(c3ccc4c(c3)CCN(Cc3ccc(-c5ncc[nH]5)cc3)CC4)CC2)cc1` it was 100%; in that of `Br.Oc1cccc(CCNCCCCCCNCCc2ccc(Cl)cc2)c1`, 96%; in that of `CO/C(=C\C=C\c1cc2cc(Cl)c(Cl)cc2[nH]1)C(=O)NCCCN1CCN(c2cccc(CCO)c2)CC1`, 100%. Consider `CC(=O)Oc1c(C2CCN(CCCCNC(=O)c3ccc(-c4ccc(C#N)cc4)cc3)CC2)ccc2c1CCCC2`, for which the Inhibition is recorded as 88%. In the case of `CC(=O)Oc1cc(C)ccc1C1CCN(CCCCNC(=O)c2ccc(-c3ccc(C(F)(F)F)cc3)cc2)CC1` it was 100%; in that of `O=C(NCCNc1ccnc(Nc2ccc(F)cc2)n1)Nc1ccc2c(c1)OCO2`, 97%. The figure for `COCCNCc1ccc(-c2cccc(CNC3CCN(Cc4ccccc4)CC3)c2)cc1.O=C(O)C(F)(F)F` is 100%; for `O=C(CCc1c[nH]cn1)Nc1ccc(-c2ccc(-c3nc4ccccc4[nH]3)cc2)cc1` it is 98%; for `CCNc1cc(C(=O)N[C@@H](Cc2ccccc2)[C@H](O)CNC(C)CC(C)C)c(F)c(N2CCCCS2(=O)=O)c1.O=CO` (stereo not given in full) it is 95%.
